A selection: hits, their analogues and other compounds. The true share with any hit is near 7.6%.
SW480 rerep – A quantitative high throughput screen for small molecules that induce DNA re-replication in SW480 colon adenocarcinoma cells; SW480 DNA re-replication, Hoechst DNA content imaging, 48 h; Potency, µM (top dose mostly 46.1 µM), inactives show top-dose re-replication activation, hits mostly activators; 1.8% of 340,000 active; further: potency means the concentration at half of the fitted maximal effect; % of control where 0% means no effect; nearly all actives have a fitted effect of over 55% in size
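Cells (250 per well) received 23 nL compound or DMSO by pin tool and were kept 48 hr at 37 C, 5% CO2. Nuclei were then stained with Hoechst for 40 min and scanned for DNA content.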
KB-3-1 tox – qHTS assay for MDR1-selective chemotherapeutics: Primary screen using the parental adenocarcinoma cell KB-3-1; KB-3-1 viability, CellTiter-Glo ATP luminescence, 72 h; Potency, µM (highest dose often 46.1 µM), actives largely listed as cytotoxic; 1.4% of 400,000 active; further: potency means the concentration at half of the fitted maximal effect; on the % scale 0 is the no-effect control and ±100 the full control effect; nearly all actives have a fitted effect of over 60% in size
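Multi-concentration cytotoxicity screen in KB-3-1 cells grown in DMEM lacking phenol red with 10% FBS. After 72 h at 37 °C with compound, ATP-dependent luminescence was recorded.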
KB-V1 cytotox – qHTS assay for MDR1-selective chemotherapeutics: Primary screen using the drug-selected MDR subline cells KB-V1. KB-V1 MDR cells viability, CellTiter-Glo, 72 h. Potency, µM (titrated, usually from 46.1 µM), most hits filed as cytotoxic. 3.4% of 400,000 active. AID 1347076, 2019; further: potency means the concentration at half of the fitted maximal effect; on the % scale 0 is the no-effect control and ±100 the full control effect; nearly all actives have a fitted effect of over 60% in size
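KB-V1 cells (P-gp-expressing MDR subline of KB-3-1) in phenol-red-free DMEM with 10% FBS were exposed to library compounds over a concentration series for 72 h at 37 degrees C. Viability read by CellTiter-Glo luminescence; concentration-effect curves fitted after normalization.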
KCNH2 WT inh – qHTS for Inhibitors of KCHN2 3.1: Wildtype qHTS. AID 720551, 2013. Voltage-gated inwardly rectifying potassium channel KCNH2 (Homo sapiens), Q12809. activity change, % at 1.84 µM. 0.37% of 340,000 active. U2OS, BacMam KCNH2, thallium flux FluxOr; stronger effect = lower value;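 active means maximum activity change below -70%; inconclusive means maximum activity change between -70% and -50%; inactive means maximum activity change above -50%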; further: on the % scale 0 is the no-effect control and ±100 the full control effect
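U2OS cells transduced with wild-type KCNH2 virus are loaded with FluxOr dye for 45 min, and thallium flux is measured in kinetic reads before and after stimulation buffer. Rate constants are normalized to DMSO controls.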
KCNH2 3.1 inh – qHTS for Inhibitors of KCHN2 3.1: Mutant qHTS | Potassium voltage-gated channel subfamily H member 2, brain isoform KCNH2 3.1 (human) | U2OS KCNH2 3.1, thallium flux FluxOr; stronger effect = lower value | activity change, % (tested at about 1.8 µM) | 0.95% of 340,000 active | AID 720553, 2013;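 active means maximum activity change below -70%; inconclusive means maximum activity change from -70% to -50%; inactive means maximum activity change above -50%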;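 further: thallium influx rate constant from kinetic fluorescence after stimulation buffer; on the % scale 0 is the no-effect control and ±100 the full control effect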
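Steps: virus added to U2OS suspension (4 h, RT, dark); medium with 10% FBS added, cells plated, 37 C overnight; FluxOr/Red40 loading buffer 45 min RT; stimulation buffer, 2 min kinetic read; rate constant normalized.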
MCF10A rereplic – A quantitative high throughput screen for small molecules that induce DNA re-replication in MCF 10a normal breast cells | MCF 10A DNA re-replication, Hoechst nuclear intensity, 48 h | Potency, µM (series often up to 46.1 µM), for inactives: at the highest dose activity, positive = re-replication, usual class: activators | 2.9% of 350,000 active | AID 624296, 2012; further: potency means the concentration at half of the fitted maximal effect; % of control where 0% means no effect; nearly all actives have a fitted effect of over 50% in size
* = called active by the depositor; i = inactive; ? = inconclusive; · = not tested or not shown; ! = a repeat was not active; [ ] = remark or other dose. Unless noted, the call rests on the fitted dose curve; in most records, active means well fitted curve in the direction sought with a large enough effect; inconclusive means small, poorly fitted or top-dose-only effect, or another doubt; inactive means no such curve, though single readings can be large; an effect the other way counts as inactive or inconclusive.

SMILES	SW480 rerep	KB-3-1 tox	KB-V1 cytotox	KCNH2 WT inh	KCNH2 3.1 inh	MCF10A rereplic
CCOc1ccc(/C=C/C2=Cc3c(sc(NC(=O)CSc4n[nH]c(N)n4)c3C#N)C(C)(C)C2)cc1	16µM*	16µM*	?	-26	-7	6.5µM*
O=C(Nc1ccccc1)c1ccc(CN2CCc3ccccc3C2)cc1	10%	?	?	18	0	?
COc1ccc(CN2C3CCCC2CC(NC(=O)Nc2cccc(C)c2)C3)cc1 (stereo not given)	?	i	i	-87*	-114*	28%
COc1cccc(/C=N/n2c(=S)n(C)c3ccccc32)c1OC	-16%	i	i	-4	11	5%
CN(C)c1ccc(-c2nn3c(-c4cc(-c5ccccc5)n[nH]4)nnc3s2)cc1	·	?	i	·	·	·
COc1ccc(C(=O)N2CCN(C)C(=O)[C@@H]2C)cc1OC1CCN(C(C)C)CC1	-2%	·	·	-3	6	?
CCc1ccc(CN(C)C(=O)CCc2nc3ccccc3n(-c3ccc(OC)cc3)c2=O)cc1	?	i	12µM*	-1	6	?
COc1ccc(N2CCN(S(=O)(=O)CCNC(=O)COc3ccccc3OC)CC2)cc1	1%	i	i	-3	-4	-3%
COc1ccc(/C=N/NS(=O)(=O)c2ccccc2)cc1OS(=O)(=O)c1ccccc1	4%	i	i	-17	9	21%
C/C(=N\NC(=O)c1cc(-c2cccnc2)nc2ccccc12)c1ccccc1O	24%	i	6.5µM*	-5	-110*	?
CCN(CC)c1ccc(NC(=O)COc2ccccc2C#N)cc1S(=O)(=O)Nc1ccc(OC)cc1	?	i	3.7µM*	0	-38	?
CCOc1ccc(N(C(=O)c2snc(C(N)=O)c2N)C(CC)C(=O)NC2CCCC2)cc1 (stereo not given)	23µM*	i	i	-2	0	0%
CCC1CCC/C1=N\NC(=O)c1ccccc1Cl (stereo not given)	-9%	i	i	7	26	?
O=C(CCNS(=O)(=O)c1cccc2nonc12)N1CCN(c2cccc(Cl)c2)CC1	?	i	10µM*	-8	-10	-3%
O=C(Cc1ccc2c(c1)OCCO2)N1CCN(c2ccccc2)CC1	-6%	i	i	11	-5	-1%
CN(C)CCN(Cc1ccco1)S(=O)(=O)c1csc(C(N)=O)c1	3%	i	i	3	5	6%
CNC(=S)NNC(=O)CCn1nc(C)c(Br)c1C	?	i	i	-9	3	-2%
CCOC(=O)Cn1nnnc1CN(Cc1ccc(OC)cc1)Cc1cc2cc(C)ccc2[nH]c1=O	2%	i	i	-8	-8	23µM*
COc1ccc(/C=C/C(=O)OC(C)CN2CCCCC2)cc1 (stereo not given)	?	i	i	-11	3	4%
Cc1ccc(Nc2nc(N)nc(CSc3nc4ccccc4s3)n2)cc1	?	i	?	-3	-72*	?
Cc1cc(C(=O)COc2cccnc2[N+](=O)[O-])c(C)n1Cc1cccs1	11%	?	?	-11	-14	?
CN(C(=O)COC(=O)CSc1cc(Cl)ccc1Cl)c1c(N)n(Cc2ccccc2)c(=O)[nH]c1=O	-3%	i	i	-1	-16	1%
CCOC(=O)[C@H]1[C@H]2COc3ccc(C)cc3[C@@H]2N2C(=O)CN(Cc3ccco3)C(=O)[C@@]12C	-15%	i	i	·	·	24%
Cc1ccc(C)c(CNS(=O)(=O)c2c(C(=O)N3CCCC3)c(C)n(C)c2C)c1	-4%	i	i	5	13	-1%
COc1ccc2cc(/C=N/NC(=O)c3ccc(CN(c4cccc(Cl)c4Cl)S(C)(=O)=O)cc3)c(Cl)nc2c1	-5%	2.6µM*	?	6	-9	?
